The text below walks through data of article PMC11102866, “Nucleosome-bound NR5A2 structure reveals pioneer factor mechanism by DNA minor groove anchor competition”.

B1: 14 (nucleosome)
DNA 1: ATCCTGGAGAATCCCGTCAAGGCCACCGCTCAATTGGTCGTAGACAGCTCTAGCACCGCTTAAACGCACGTACGCGCTGTCCCCCGCGTTTTAACCGCCAAGGGGATTACTCCCTAGTCTCCAGGCACGTGTCAGATATATACATCCTGTGAT
DNA 2: ATCACAGGATGTATATATCTGACACGTGCCTGGAGACTAGGGAGTAATCCCCTTGGCGGTTAAAACGCGGGGGACAGCGCGTACGTGCGTTTAAGCGGTGCTAGAGCTGTCTACGACCAATTGAGCGGTGGCCTTGACGGGATTCTCCAGGAT
modifications: reconstituted with mouse histones H2A, H2B, H3.3 and H4
B2: 115 (nucleosome)
DNA 1: ATCCTGGAGAATCCCGGTGCCGAGGCCGCTCAATTGGTCGTAGACAGCTCTAGCACCGCTTAAACGCACGTACGCGCTGTCCCCCGCGTTTTAACCGCCAAGGGGATTACTCCCTAGTCAAGGCCAACGTGTCAGATATATACATCCTGTGAT
DNA 2: ATCACAGGATGTATATATCTGACACGTTGGCCTTGACTAGGGAGTAATCCCCTTGGCGGTTAAAACGCGGGGGACAGCGCGTACGTGCGTTTAAGCGGTGCTAGAGCTGTCTACGACCAATTGAGCGGCCTCGGCACCGGGATTCTCCAGGAT
modifications: reconstituted with mouse histones H2A, H2B, H3.3 and H4
B3: 121 (nucleosome)
DNA 1: ATCCTGGAGAATCCCGGTGCCGAGGCCGCTCAATTGGTCGTAGACAGCTCTAGCACCGCTTAAACGCACGTACGCGCTGTCCCCCGCGTTTTAACCGCCAAGGGGATTACTCCCTAGTCTCCATCAAGGCCACAGATATATACATCCTGTGAT
DNA 2: ATCACAGGATGTATATATCTGTGGCCTTGATGGAGACTAGGGAGTAATCCCCTTGGCGGTTAAAACGCGGGGGACAGCGCGTACGTGCGTTTAAGCGGTGCTAGAGCTGTCTACGACCAATTGAGCGGCCTCGGCACCGGGATTCTCCAGGAT
modifications: reconstituted with mouse histones H2A, H2B, H3.3 and H4
B4: 117 (nucleosome)
DNA 1: ATCCTGGAGAATCCCGGTGCCGAGGCCGCTCAATTGGTCGTAGACAGCTCTAGCACCGCTTAAACGCACGTACGCGCTGTCCCCCGCGTTTTAACCGCCAAGGGGATTACTCCCTAGTCTCAAGGCCAGTGTCAGATATATACATCCTGTGAT
DNA 2: ATCACAGGATGTATATATCTGACACTGGCCTTGAGACTAGGGAGTAATCCCCTTGGCGGTTAAAACGCGGGGGACAGCGCGTACGTGCGTTTAAGCGGTGCTAGAGCTGTCTACGACCAATTGAGCGGCCTCGGCACCGGGATTCTCCAGGAT
modifications: reconstituted with mouse histones H2A, H2B, H3.3 and H4
B5: 120 (nucleosome)
DNA 1: ATCCTGGAGAATCCCGGTGCCGAGGCCGCTCAATTGGTCGTAGACAGCTCTAGCACCGCTTAAACGCACGTACGCGCTGTCCCCCGCGTTTTAACCGCCAAGGGGATTACTCCCTAGTCTCCTCAAGGCCATCAGATATATACATCCTGTGAT
DNA 2: ATCACAGGATGTATATATCTGATGGCCTTGAGGAGACTAGGGAGTAATCCCCTTGGCGGTTAAAACGCGGGGGACAGCGCGTACGTGCGTTTAAGCGGTGCTAGAGCTGTCTACGACCAATTGAGCGGCCTCGGCACCGGGATTCTCCAGGAT
modifications: reconstituted with mouse histones H2A, H2B, H3.3 and H4
B6: 119 (nucleosome)
DNA 1: ATCCTGGAGAATCCCGGTGCCGAGGCCGCTCAATTGGTCGTAGACAGCTCTAGCACCGCTTAAACGCACGTACGCGCTGTCCCCCGCGTTTTAACCGCCAAGGGGATTACTCCCTAGTCTCTCAAGGCCAGTCAGATATATACATCCTGTGAT
DNA 2: ATCACAGGATGTATATATCTGACTGGCCTTGAGAGACTAGGGAGTAATCCCCTTGGCGGTTAAAACGCGGGGGACAGCGCGTACGTGCGTTTAAGCGGTGCTAGAGCTGTCTACGACCAATTGAGCGGCCTCGGCACCGGGATTCTCCAGGAT
modifications: reconstituted with mouse histones H2A, H2B, H3.3 and H4
B7: 113 (nucleosome)
DNA 1: ATCCTGGAGAATCCCGGTGCCGAGGCCGCTCAATTGGTCGTAGACAGCTCTAGCACCGCTTAAACGCACGTACGCGCTGTCCCCCGCGTTTTAACCGCCAAGGGGATTACTCCCTTCAAGGCCAGCACGTGTCAGATATATACATCCTGTGAT
DNA 2: ATCACAGGATGTATATATCTGACACGTGCTGGCCTTGAAGGGAGTAATCCCCTTGGCGGTTAAAACGCGGGGGACAGCGCGTACGTGCGTTTAAGCGGTGCTAGAGCTGTCTACGACCAATTGAGCGGCCTCGGCACCGGGATTCTCCAGGAT
modifications: reconstituted with mouse histones H2A, H2B, H3.3 and H4
B8: 114 (nucleosome)
DNA 1: ATCCTGGAGAATCCCGGTGCCGAGGCCGCTCAATTGGTCGTAGACAGCTCTAGCACCGCTTAAACGCACGTACGCGCTGTCCCCCGCGTTTTAACCGCCAAGGGGATTACTCCCTATCAAGGCCACACGTGTCAGATATATACATCCTGTGAT
DNA 2: ATCACAGGATGTATATATCTGACACGTGTGGCCTTGATAGGGAGTAATCCCCTTGGCGGTTAAAACGCGGGGGACAGCGCGTACGTGCGTTTAAGCGGTGCTAGAGCTGTCTACGACCAATTGAGCGGCCTCGGCACCGGGATTCTCCAGGAT
modifications: reconstituted with mouse histones H2A, H2B, H3.3 and H4
B9: 116 (nucleosome)
DNA 1: ATCCTGGAGAATCCCGGTGCCGAGGCCGCTCAATTGGTCGTAGACAGCTCTAGCACCGCTTAAACGCACGTACGCGCTGTCCCCCGCGTTTTAACCGCCAAGGGGATTACTCCCTAGTTCAAGGCCACGTGTCAGATATATACATCCTGTGAT
DNA 2: ATCACAGGATGTATATATCTGACACGTGGCCTTGAACTAGGGAGTAATCCCCTTGGCGGTTAAAACGCGGGGGACAGCGCGTACGTGCGTTTAAGCGGTGCTAGAGCTGTCTACGACCAATTGAGCGGCCTCGGCACCGGGATTCTCCAGGAT
modifications: reconstituted with mouse histones H2A, H2B, H3.3 and H4
B10: 118 (nucleosome)
DNA 1: ATCCTGGAGAATCCCGGTGCCGAGGCCGCTCAATTGGTCGTAGACAGCTCTAGCACCGCTTAAACGCACGTACGCGCTGTCCCCCGCGTTTTAACCGCCAAGGGGATTACTCCCTAGTCTTCAAGGCCATGTCAGATATATACATCCTGTGAT
DNA 2: ATCACAGGATGTATATATCTGACATGGCCTTGAAGACTAGGGAGTAATCCCCTTGGCGGTTAAAACGCGGGGGACAGCGCGTACGTGCGTTTAAGCGGTGCTAGAGCTGTCTACGACCAATTGAGCGGCCTCGGCACCGGGATTCTCCAGGAT
modifications: reconstituted with mouse histones H2A, H2B, H3.3 and H4
B11: 122 (nucleosome)
DNA 1: ATCCTGGAGAATCCCGGTGCCGAGGCCGCTCAATTGGTCGTAGACAGCTCTAGCACCGCTTAAACGCACGTACGCGCTGTCCCCCGCGTTTTAACCGCCAAGGGGATTACTCCCTAGTCTCCAGTCAAGGCCAAGATATATACATCCTGTGAT
DNA 2: ATCACAGGATGTATATATCTTGGCCTTGACTGGAGACTAGGGAGTAATCCCCTTGGCGGTTAAAACGCGGGGGACAGCGCGTACGTGCGTTTAAGCGGTGCTAGAGCTGTCTACGACCAATTGAGCGGCCTCGGCACCGGGATTCTCCAGGAT
modifications: reconstituted with mouse histones H2A, H2B, H3.3 and H4
B12: 124 (nucleosome)
DNA 1: ATCCTGGAGAATCCCGGTGCCGAGGCCGCTCAATTGGTCGTAGACAGCTCTAGCACCGCTTAAACGCACGTACGCGCTGTCCCCCGCGTTTTAACCGCCAAGGGGATTACTCCCTAGTCTCCAGGCTCAAGGCCAATATATACATCCTGTGAT
DNA 2: ATCACAGGATGTATATATTGGCCTTGAGCCTGGAGACTAGGGAGTAATCCCCTTGGCGGTTAAAACGCGGGGGACAGCGCGTACGTGCGTTTAAGCGGTGCTAGAGCTGTCTACGACCAATTGAGCGGCCTCGGCACCGGGATTCTCCAGGAT
modifications: reconstituted with mouse histones H2A, H2B, H3.3 and H4
B13: 123 (nucleosome)
DNA 1: ATCCTGGAGAATCCCGGTGCCGAGGCCGCTCAATTGGTCGTAGACAGCTCTAGCACCGCTTAAACGCACGTACGCGCTGTCCCCCGCGTTTTAACCGCCAAGGGGATTACTCCCTAGTCTCCAGGTCAAGGCCAGATATATACATCCTGTGAT
DNA 2: ATCACAGGATGTATATATCTGGCCTTGACCTGGAGACTAGGGAGTAATCCCCTTGGCGGTTAAAACGCGGGGGACAGCGCGTACGTGCGTTTAAGCGGTGCTAGAGCTGTCTACGACCAATTGAGCGGCCTCGGCACCGGGATTCTCCAGGAT
modifications: reconstituted with mouse histones H2A, H2B, H3.3 and H4
B14: 125 (nucleosome)
DNA 1: ATCCTGGAGAATCCCGGTGCCGAGGCCGCTCAATTGGTCGTAGACAGCTCTAGCACCGCTTAAACGCACGTACGCGCTGTCCCCCGCGTTTTAACCGCCAAGGGGATTACTCCCTAGTCTCCAGGCATCAAGGCCATATATACATCCTGTGAT
DNA 2: ATCACAGGATGTATATATGGCCTTGATGCCTGGAGACTAGGGAGTAATCCCCTTGGCGGTTAAAACGCGGGGGACAGCGCGTACGTGCGTTTAAGCGGTGCTAGAGCTGTCTACGACCAATTGAGCGGCCTCGGCACCGGGATTCTCCAGGAT
modifications: reconstituted with mouse histones H2A, H2B, H3.3 and H4
B15: 126 (nucleosome)
DNA 1: ATCCTGGAGAATCCCGGTGCCGAGGCCGCTCAATTGGTCGTAGACAGCTCTAGCACCGCTTAAACGCACGTACGCGCTGTCCCCCGCGTTTTAACCGCCAAGGGGATTACTCCCTAGTCTCCAGGCACTCAAGGCCAATATACATCCTGTGAT
DNA 2: ATCACAGGATGTATATTGGCCTTGAGTGCCTGGAGACTAGGGAGTAATCCCCTTGGCGGTTAAAACGCGGGGGACAGCGCGTACGTGCGTTTAAGCGGTGCTAGAGCTGTCTACGACCAATTGAGCGGCCTCGGCACCGGGATTCTCCAGGAT
modifications: reconstituted with mouse histones H2A, H2B, H3.3 and H4

The first test deals with NR5A2 wild type;histone octamer (Homo sapiens;, UniProt O00482;C0HKE1;Q6ZWY9;P84244;P62806 1-541;2-130;2-126;2-136;2-103, |). Put plainly: SeEN-seq (EMSA of nucleosome library followed by sequencing); 0.8 uM human NR5A2; 20 mM Tris-HCl pH 7.5, 120 mM NaCl, 1 mM MgCl2, 10 uM ZnCl2, 1 mM DTT, 100 ug/ml BSA, room temperature, 30 min; 0.1 uM nucleosome library; high values mean tight binding. A general note: Mobility shift assays separate free from complexed probe on a gel.
As to B1, the binding signal was 3.44 log2 enrichment (bound/unbound, relative to Widom 601).

Regarding B2, the binding signal was 0.998 log2 enrichment (bound/unbound, relative to Widom 601).

As to B3, the binding signal is 0.664 log2 enrichment (bound/unbound, relative to Widom 601).

As to B4, the binding signal is 1.13 log2 enrichment (bound/unbound, relative to Widom 601).

Regarding B5, the binding signal is 0.677 log2 enrichment (bound/unbound, relative to Widom 601).

Regarding B6, the binding signal is 0.607 log2 enrichment (bound/unbound, relative to Widom 601).

Turning to B7, the binding signal is 0.896 log2 enrichment (bound/unbound, relative to Widom 601).

Regarding B8, the binding signal was 1.13 log2 enrichment (bound/unbound, relative to Widom 601).

With B9, the binding signal was 1.39 log2 enrichment (bound/unbound, relative to Widom 601).

In the case of B10, the binding signal was 1.08 log2 enrichment (bound/unbound, relative to Widom 601).

Take B11: the binding signal is 0.909 log2 enrichment (bound/unbound, relative to Widom 601).

Regarding B12, the binding signal was 3.87 log2 enrichment (bound/unbound, relative to Widom 601).

On to B13, for which the binding signal is 1.01 log2 enrichment (bound/unbound, relative to Widom 601).

With B14, the binding signal was 4.55 log2 enrichment (bound/unbound, relative to Widom 601).

With B15, the binding signal was 4.66 log2 enrichment (bound/unbound, relative to Widom 601).

In a further test the target is mouse Nr5a2 wild type;histone octamer (Mus musculus;, UniProt P45448;C0HKE1;Q6ZWY9;P84244;P62806 1-560;2-130;2-126;2-136;2-103, |). Put plainly: SeEN-seq (EMSA of nucleosome library followed by sequencing); 1.2 uM mouse Nr5a2; 20 mM Tris-HCl pH 7.5, 120 mM NaCl, 1 mM MgCl2, 10 uM ZnCl2, 1 mM DTT, 100 ug/ml BSA, room temperature, 30 min; 0.1 uM nucleosome library; high values mean tight binding.
With B1, the binding signal is 2.91 log2 enrichment (bound/unbound, relative to Widom 601).

Regarding B2, the binding signal was 1.02 log2 enrichment (bound/unbound, relative to Widom 601).

Take B3: the binding signal was 0.599 log2 enrichment (bound/unbound, relative to Widom 601).

Take B4: the binding signal is 1.34 log2 enrichment (bound/unbound, relative to Widom 601).

Regarding B5, the binding signal was 0.768 log2 enrichment (bound/unbound, relative to Widom 601).

Consider B6, for which the binding signal was 0.776 log2 enrichment (bound/unbound, relative to Widom 601).

In the case of B7, the binding signal is 0.869 log2 enrichment (bound/unbound, relative to Widom 601).

Consider B8, for which the binding signal is 1.08 log2 enrichment (bound/unbound, relative to Widom 601).

As for B9, the binding signal is 2.15 log2 enrichment (bound/unbound, relative to Widom 601).

B10: the binding signal was 1.4 log2 enrichment (bound/unbound, relative to Widom 601).

B11: the binding signal is 0.939 log2 enrichment (bound/unbound, relative to Widom 601).

As for B12, the binding signal is 2.91 log2 enrichment (bound/unbound, relative to Widom 601).

For B13, the binding signal was 1.41 log2 enrichment (bound/unbound, relative to Widom 601).

For B14, the binding signal was 3.58 log2 enrichment (bound/unbound, relative to Widom 601).

For the molecule B15, the binding signal is 3.59 log2 enrichment (bound/unbound, relative to Widom 601).
